# Laboratory results taken from PubChem BioAssay AID624125 (The Scripps Research Institute Molecular Screening Center, 2012).
# Hit rate of the full screen: of about 360,000 compounds, about 2,600 (0.72%) were called active.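 How the source made its calls: active means inhibition above its plate's cutoff, the mean inhibition of sample wells plus 3 SD (cut at about 27% in these data); inactive means the rest.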 The list comes from a sample in which actives are over-represented; it also holds similar structures and randomly drawn compounds.
# Biological target: Muscarinic acetylcholine receptor M4 (Homo sapiens) (UniProt P08173)
# Sequence (P08173 whole entry, looked up): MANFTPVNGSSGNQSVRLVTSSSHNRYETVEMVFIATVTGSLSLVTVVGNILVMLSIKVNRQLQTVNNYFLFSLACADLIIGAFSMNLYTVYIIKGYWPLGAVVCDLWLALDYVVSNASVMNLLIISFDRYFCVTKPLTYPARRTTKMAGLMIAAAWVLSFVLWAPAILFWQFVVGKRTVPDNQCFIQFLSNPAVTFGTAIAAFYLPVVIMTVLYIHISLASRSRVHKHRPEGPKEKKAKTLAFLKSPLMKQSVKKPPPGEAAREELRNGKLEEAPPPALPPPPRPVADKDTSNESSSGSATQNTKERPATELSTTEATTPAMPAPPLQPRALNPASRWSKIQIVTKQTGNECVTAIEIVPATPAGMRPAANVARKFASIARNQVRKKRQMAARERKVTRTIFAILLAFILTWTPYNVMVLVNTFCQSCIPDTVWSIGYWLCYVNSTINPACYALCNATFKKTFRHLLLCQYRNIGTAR
# Test: CHRM4 blockers of acetylcholine calcium response – CHO cells, Fluo-8 calcium fluorescence, primary screen (AID 624125);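 further: 0% = acetylcholine EC80 with DMSO and 100% = DMSO without agonist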
# Details: CHO-hM4 cells, ACh EC80, Fluo-8 calcium fluorescence; at 3 µM; hits give high values
row,SMILES,inhibition
1,O=C1Nc2c(Br)cc(Br)cc2C1(O)N1CCOCC1 (configuration not stated),-12% (inactive)
2,CCCC(C(=O)OCCN(CC)CC)(c1ccccc1)c1ccccc1,42.8% (active)
3,CN1C(=O)CC(N2CCN(c3ccccn3)CC2)C1=O (configuration not stated),2.5% (inactive)
4,O=C(CSc1ccc([N+](=O)[O-])cn1)Nc1ccc(N2CCOCC2)cc1,-3.21% (inactive)
5,O=C(CSCc1c(F)cccc1Cl)NCC1CCCO1 (configuration not stated),-3.01% (inactive)
6,Cc1ccc(NC(=O)C(C)OC(=O)C2CC3CCCC(C2)C3=O)cc1S(=O)(=O)N1CCOCC1 (configuration not stated),-3.85% (inactive)
7,COc1ccccc1C(CNC(=O)c1cccc(S(=O)(=O)Nc2ccc(F)cc2)c1)N(C)C (configuration not stated),48.7% (active)
8,Cc1ccc(NS(=O)(=O)c2cc3c(cc2C)NC(=O)CO3)cc1,2.56% (inactive)
9,O=C1C2(c3ccccc3)CN(CCCO)CC1(c1ccccc1)CN(CCCO)C2,4.09% (inactive)
10,Cc1ccc(C(=O)N2CCCc3ccccc32)c(Cl)c1,-5.91% (inactive)
11,c1ccc2cc3[nH]c(CN4CCCCC4)nc3cc2c1,-0.37% (inactive)
12,COc1cc(C(=O)NCc2nnc(SCC(=O)Nc3nc4ccc(C)cc4s3)o2)cc(OC)c1OC,1.54% (inactive)
13,NS(=O)(=O)c1ccc(NC(=O)COC(=O)C2(c3ccc(F)cc3)CCCC2)cc1,1.71% (inactive)
14,COc1ccccc1C(=O)NC(=O)COC(=O)c1ccco1,-3.72% (inactive)
15,O=C(C1CCN(CC2CCCCC2)CC1)N1CCCC1,-6.1% (inactive)
16,COc1cccc(/C=N/Nc2cc(C)nc(-c3ccccc3O)n2)c1O,28.3% (active)
17,COc1ccc(C(=O)OCC(=O)NCC2CCCO2)cc1[N+](=O)[O-] (configuration not stated),-10.6% (inactive)
18,COc1cc(SC#N)ccc1N=Cc1c(C)[nH]n(-c2ccc(C)cc2)c1=O,39.7% (active)
19,CS(=O)(=O)N(Cc1ccc(Cl)cc1)c1ccc(C(=O)NCCSCc2ccco2)cc1,13.9% (inactive)

row,SMILES,inhibition
1,COc1ccc(-c2cn(-c3ccc(C)cc3)c(=O)n2CC(=O)Nc2ccc(OC)c(OC)c2)cc1,4.43% (inactive)
2,CCOc1cc(CNCc2ccccn2)ccc1OCC(=O)NC(C)(C)C,1% (inactive)
3,CCOc1ccccc1NC(=S)C(=C([O-])c1ccc2c(c1)OCCO2)[n+]1ccc(CC)cc1,-1.01% (inactive)
4,CC(C)C(NS(=O)(=O)c1cccs1)C(=O)Nc1nc(C(C)(C)C)cs1 (configuration not stated),-1.31% (inactive)
5,CCOC(=O)C1CCN(C(=O)Cn2nc(C)c3c(C)n(-c4ccccc4)nc3c2=O)CC1,9.38% (inactive)
6,O=C(CN1CCN(Cc2ccccc2)CC1)NC(c1ccccc1)c1ccccc1,44.7% (active)
7,Cc1cc(=O)[nH]c(Nc2cccc(Br)c2)n1,4.17% (inactive)
8,CN(C)c1ccc(N/C=C/C(=O)C(F)(F)F)cc1,-4.11% (inactive)
9,O=C(NCCc1ccccc1)c1ccc2c(c1)N(Cc1ccccc1)CCS2,35% (active)
10,CCN(CC)N=Nc1cccc(NC(C)=O)c1,5.94% (inactive)
11,O=C(Cc1csc(Nc2nc(=S)[nH]c3ccccc23)n1)NCCCN1CCN(c2cccc(Cl)c2)CC1,32.6% (active)
12,COc1ccccc1C(CNC(=O)c1cccc(NS(=O)(=O)c2ccc(Br)cc2)c1)N(C)C (configuration not stated),10.7% (inactive)
13,CC(C)(C)C(=O)/C(C#N)=C/c1ccc(O)cc1,3.63% (inactive)
14,COc1cccc(C(=O)NNS(=O)(=O)c2ccc(F)cc2)c1,9.85% (inactive)
15,O=C(O)C(c1ccccc1)C1(O)CCCCC1 (configuration not stated),-13.2% (inactive)
16,COc1ccc(NC(=O)N(C)C[C@@H]2OCc3cn(nn3)CCCC(=O)N([C@H](C)CO)C[C@H]2C)c(OC)c1,8.28% (inactive)
17,Cn1c(CC(=O)Nc2ccc(F)cc2)nnc1SCC(=O)NC1CCCCC1,-3.82% (inactive)
18,Cc1cc(OCCN2CCCC2)cc(C(C)C)c1,33% (active)
19,CN(C(=O)CSc1nnc(-c2ccc(C(C)(C)C)cc2)n1C)C1CCS(=O)(=O)C1 (configuration not stated),0.43% (inactive)

row,SMILES,inhibition
1,Cc1ccc(S(=O)(=O)N2CCCC(C(=O)N3CCN(C)CC3)C2)cc1 (configuration not stated),11.1% (inactive)
2,CCOC(=O)N1CCN(C(=O)c2cn(C)c3ccc(S(=O)(=O)N4CCCC4)cc3c2=O)CC1,58.7% (active)
3,CSCCC(NS(=O)(=O)c1ccccc1F)C(=O)N1CC=C(c2ccccc2)CC1 (configuration not stated),3.15% (inactive)
4,COC(=O)c1cc(N2CCNCC2)nc2ccccc12,6.45% (inactive)
5,CCCCN1C(N)=NC[C@@H]1CC1CCCCC1,-1.98% (inactive)
6,CCN(Cc1ccccc1)C(=O)CSc1nc(C)cc2c1C(=O)OC2,8.21% (inactive)
7,COC(=O)c1cc(S(=O)(=O)N2CCC(C(N)=O)CC2)oc1C,-3.75% (inactive)
8,COc1cccc(CC(=O)N2CCCC(CCC(=O)N3CCN(c4ccccn4)CC3)C2)c1 (configuration not stated),-6.8% (inactive)
9,OCC1(CCc2ccccc2)CCN(Cc2ccc3nsnc3c2)CC1,8.32% (inactive)
10,CC(C)Cc1cc(C(=O)NCCc2ccccc2)no1,101% (active)
11,COc1cccc(CNC(=O)CCC2CCCN(C(=O)c3cc(C)[nH]n3)C2)c1 (configuration not stated),-0.4% (inactive)
12,COC(=O)c1sccc1NC(=O)CC1C(=O)NCCN1C(=O)Nc1ccc(F)cc1F (configuration not stated),-7.71% (inactive)
13,COC(=O)[C@]12CCCCC=C1N(Cc1ccccc1)C(=O)[C@H](CC(=O)NCc1ccc(C)o1)C2,-11.9% (inactive)
14,O=C(c1ccccn1)c1ncc(C(F)(F)F)cc1Cl,9.21% (inactive)
15,COc1cc(OC)c2ccc(=O)oc2c1C(CCN1CCN(c2ccccc2)CC1)c1ccc2c(c1)OCO2 (configuration not stated),4.01% (inactive)
16,CC(=O)NC(C(=O)NCC(N)=O)C(C)C (configuration not stated),-7.93% (inactive)
17,CCc1ccc(/C=N/NC(=O)c2nnn(-c3nonc3N)c2CN2CCc3ccccc32)cc1,6.06% (inactive)
18,COCCN1C(=O)C(=O)/C(=C(/O)c2ccc(S(=O)(=O)N3CCCCC3)cc2)C1c1ccc(OC)c(OC)c1 (configuration not stated),-5.56% (inactive)
19,Cc1nc2ccc(C(=O)N(C)CC3CCCN(CCc4ccc(Cl)cc4)C3)cc2[nH]1 (configuration not stated),19.4% (inactive)
